PLK1 PBD block – qHTS for Inhibitors of PLK1-PDB (polo-like kinase 1 - polo-box domain): Primary Screen | Serine/threonine-protein kinase PLK1 (Homo sapiens), P53350 | Plk1 PBD binding of FITC phosphopeptide, fluorescence polarization | Potency, µM, inactives show max response, negative = inhibition, actives largely listed as inhibitors | 360,000 compounds, 2.8% hits | AID 720504, 2013; also: series mostly up to about 57 µM; nearly all actives have a fitted effect of over 65% in size
Target sequence (P53350 whole entry, looked up, the tested form may be a part): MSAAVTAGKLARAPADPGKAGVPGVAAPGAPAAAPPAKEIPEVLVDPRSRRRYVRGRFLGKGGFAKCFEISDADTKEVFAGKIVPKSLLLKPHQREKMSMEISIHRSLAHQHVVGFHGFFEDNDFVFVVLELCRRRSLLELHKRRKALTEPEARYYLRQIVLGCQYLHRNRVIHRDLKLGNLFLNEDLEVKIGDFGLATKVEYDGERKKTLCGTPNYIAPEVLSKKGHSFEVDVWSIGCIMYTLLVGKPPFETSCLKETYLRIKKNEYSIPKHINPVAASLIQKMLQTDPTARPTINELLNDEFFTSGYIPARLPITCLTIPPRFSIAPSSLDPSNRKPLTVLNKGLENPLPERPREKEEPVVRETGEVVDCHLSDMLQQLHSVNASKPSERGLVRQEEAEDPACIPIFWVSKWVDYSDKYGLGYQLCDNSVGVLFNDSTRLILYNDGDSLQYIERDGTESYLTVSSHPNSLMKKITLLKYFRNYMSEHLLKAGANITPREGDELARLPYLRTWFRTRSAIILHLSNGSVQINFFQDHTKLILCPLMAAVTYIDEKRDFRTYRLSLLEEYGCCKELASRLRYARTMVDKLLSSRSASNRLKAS
DT40 TDP1 CPT – qHTS for Inhibitors of human tyrosyl-DNA phosphodiesterase 1 (TDP1): qHTS in cells in presence of CPT; chicken DT40 Tdp1-/-;hTDP1 cells + 20 nM CPT, ATP luminescence, 48 h; 420,000 compounds, 12% hits; Potency, µM (series often up to 46.2 µM), for the others: at the top dose activity change, negative = growth inhibition, actives largely listed as inhibitors; also: nearly all actives have a fitted effect of over 55% in size
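Cell growth measured by CellTiter-Glo luminescence after a minimum 48 h, 37 C compound exposure with 20 nM CPT in Tdp1-knockout DT40 cells stably expressing hTDP1, seeded 400/well; qHTS titration format.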
DT40 TDP1 no CPT – qHTS for Inhibitors of human tyrosyl-DNA phosphodiesterase 1 (TDP1): qHTS in cells in absence of CPT; 420,000 compounds, 15% hits; AID 686978, 2013; Potency, µM (series often up to 46.2 µM), for inactives: at the top dose activity change, negative = growth inhibition, actives largely listed as inhibitors; DT40 Tdp1-/- hTDP1 cells, no CPT, ATP luminescence, 48 h; also: nearly all actives have a fitted effect of over 55% in size
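Readout: luminescence from CellTiter-Glo after 30 min in the dark at RT. Cells: DT40 Tdp1-/- with stable hTDP1, 400/well. Exposure: compounds alone, ≥48 hr, 37 °C.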
VDR inh – Inhibitors of the vitamin D receptor (VDR): qHTS. Vitamin D3 receptor (Homo sapiens), P11473. VDR-SRC2-3 peptide fluorescence polarization, 2 h. Potency, µM, without a hit: max response, negative = inhibition, usual class: inhibitors. 400,000 compounds, 0.93% hits. AID 504847, 2011
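VDR–SRC2-3 interaction, FP format. Cmpds 23 nl via pintool, brief spin, 2 h ambient incubation.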
GCN5L2 inh – qHTS Assay for Inhibitors of GCN5L2 | AID 504327, 2011 | GCN5L2 HAT assay, ThioGlo1 CoA-SH fluorescence | Potency, µM (highest dose often 58.9 µM), for inactives: top-dose activity change, negative = inhibition, usual class: inhibitors | 390,000 compounds, 0.21% hits
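Titration-based screen in which CoA formation is detected via maleimide probe ThioGlo1 (50uM) turning fluorescent on thiol reaction; substrates H3(1-25) 75uM and acetyl-CoA 70uM, GCN5L2 20nM, 20 min incubation at room temperature.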
TDP1 block – qHTS Assay for Inhibitors of Tyrosyl-DNA Phosphodiesterase (TDP1); 350,000 compounds, 0.28% hits; recombinant TDP1, AlphaScreen DNA substrate cleavage; Potency, µM (highest dose often 130 µM), for inactives: at the top dose activity change, negative = inhibition, usual class: inhibitors; also: nearly all actives have a fitted effect of over 40% in size
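Recombinant E. coli-expressed Tdp1 (1 nM) preincubated with compound 15 min at RT, then 5'-biotin/3'-phosphotyrosine-FITC DNA substrate (15 nM) added for 5 min. AlphaScreen beads (10 ug/ml) added, 10 min RT; tyrosine-FITC cleavage read as signal loss.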
* marks the source's active call; other numbers are inactive results. This is a sample that favours compounds with a hit; in the whole collection about 18% have one here. Calls follow the shape of the dose curve; as a rule, active = well fitted curve in the direction sought with a large enough effect; inconclusive = small, poorly fitted or top-dose-only effect, or another doubt; inactive = no such curve, though single readings can be large; an effect the other way counts as inactive or inconclusive. % is scaled to controls: 0 for no effect and ±100 for the full control effect; potency is read from the fitted curve at half-maximal effect.

What do the screens show for `Cc1ccccc1C(=O)Nc1cc(S(=O)(=O)N2CCCCC2)ccc1N1CCN(C)CC1`?
PLK1 PBD block: 5.97µM*; DT40 TDP1 CPT: -10.1%; DT40 TDP1 no CPT: -43.8%; VDR inh: 8.2%; GCN5L2 inh: 1.2%; TDP1 block: 5.6%

How did CC(C)(C)OC(=O)N1CCC(C(=O)Nc2cccc(C(=O)NCc3ccccc3)c2)CC1 do in these assays?
PLK1 PBD block: 1.8%; DT40 TDP1 CPT: 23.1µM*; DT40 TDP1 no CPT: 20.6µM*; VDR inh: -10.6%

Results for Cc1cc(C(=O)N2CCN(Cc3ccccc3)CC2)on1 ?
PLK1 PBD block: -4.6%; DT40 TDP1 CPT: 2.3%; DT40 TDP1 no CPT: -8.6%; VDR inh: 4.4%; GCN5L2 inh: -1.3%; TDP1 block: -2.6%

How did O=C1C=C(c2ccc(C(=O)O)c(Cl)c2)C[C@@H](c2ccc3c(c2)OCO3)C1 do in these assays?
PLK1 PBD block: -16.7%; DT40 TDP1 CPT: -12.3%; DT40 TDP1 no CPT: -9.8%; VDR inh: -6.3%; GCN5L2 inh: 0.3%; TDP1 block: -12.4%

Results for COc1cccc(S(=O)(=O)N(C)C[C@@H]2Oc3cc(C#CCN(C)C)ccc3S(=O)(=O)N([C@H](C)CO)C[C@@H]2C)c1 ?
PLK1 PBD block: 5.7%; DT40 TDP1 CPT: -18.2%; DT40 TDP1 no CPT: inconclusive

Results for O=C(CSc1nc2ccccc2o1)NC1CCS(=O)(=O)C1 (stereo not given) ?
PLK1 PBD block: 1.4%; DT40 TDP1 CPT: -10.3%; DT40 TDP1 no CPT: -9.4%; VDR inh: 0.6%; GCN5L2 inh: 2.7%; TDP1 block: 0.7%

How did Cc1nn(-c2ccccc2)c(Oc2ccccc2)c1C=O do in these assays?
PLK1 PBD block: -8.8%; DT40 TDP1 CPT: 16.4µM*; DT40 TDP1 no CPT: 13µM*; VDR inh: -4.6%; GCN5L2 inh: 2.1%; TDP1 block: 0.6%

Results for Cc1ccc(S(=O)(=O)SCCCSS(=O)(=O)c2ccc(C)cc2)cc1 ?
PLK1 PBD block: 2.38µM*; DT40 TDP1 CPT: 18.4µM*; DT40 TDP1 no CPT: 20.6µM*; VDR inh: 50.1µM*

How did CCN(CC)CCN(C(=O)c1ccc2c(c1)CCCC2)c1nc2ccc(C)cc2s1 do in these assays?
PLK1 PBD block: -13.5%; DT40 TDP1 CPT: inconclusive; DT40 TDP1 no CPT: 23.1µM*; VDR inh: -8.4%; GCN5L2 inh: -1.6%; TDP1 block: 10.5%

Results for COC(=O)[C@]12CCCCC=C1N(CCc1ccc(OC)c(OC)c1)C(=O)[C@H](CC(=O)NCCCCc1ccccc1)C2 ?
PLK1 PBD block: 0.2%; DT40 TDP1 CPT: 20.6µM*; DT40 TDP1 no CPT: 16.4µM*

What do the screens show for `CCCC(=O)NCc1nc2cccnc2n1Cc1ccc(F)cc1`?
DT40 TDP1 CPT: -22.9%; DT40 TDP1 no CPT: -13.7%; VDR inh: 16.9%; GCN5L2 inh: -3.5%; TDP1 block: 5.5%

Results for CCN(CC(=O)NCc1ccc(Cl)cc1)C(=O)CSCC(=O)Nc1cccc(C)c1 ?
PLK1 PBD block: -3.7%; DT40 TDP1 CPT: -1.7%; DT40 TDP1 no CPT: 11.6%; VDR inh: 2.1%; GCN5L2 inh: -22.5%; TDP1 block: 2.2%

Results for CCCCNC(=O)C(NC(=O)c1cccc2ccccc12)C(=O)c1ccccc1 (stereo not given) ?
PLK1 PBD block: -9.4%; DT40 TDP1 CPT: inconclusive; DT40 TDP1 no CPT: inconclusive

What do the screens show for `CSc1ccc(CCNC(=O)c2c(C)nn(-c3ccc(F)cc3)c2-n2cccc2)cc1`?
VDR inh: 11.2%; GCN5L2 inh: -8.7%; TDP1 block: 5.6%

What do the screens show for `N#CC1=C(N)SC(N)=C(C#N)C1c1ccc([N+](=O)[O-])cc1`?
PLK1 PBD block: 9.47µM*; DT40 TDP1 CPT: 14.6µM*; DT40 TDP1 no CPT: inconclusive; VDR inh: 79.4µM*; GCN5L2 inh: -5.7%; TDP1 block: 7.9%

What do the screens show for `O=c1c(-c2ccc(Cl)cc2)nc2cnc(Nc3ccccc3)nc2n1C[C@H]1CCCO1`?
DT40 TDP1 CPT: -14.1%; DT40 TDP1 no CPT: -4.0%; VDR inh: -20.0%; GCN5L2 inh: -4.0%

Results for CCCC(O)c1nc2ccccc2n1CCCOc1ccc(Cl)cc1 (stereo not given) ?
DT40 TDP1 CPT: 3.66µM*; DT40 TDP1 no CPT: 3.26µM*; VDR inh: 14.6%; GCN5L2 inh: -9.8%; TDP1 block: 8.6%

How did N#CC1=C(Nc2ccccc2Cl)SC(c2ccncc2)NC1=O (stereo not given) do in these assays?
PLK1 PBD block: 26.7µM*; DT40 TDP1 CPT: -20.0%; DT40 TDP1 no CPT: 2.2%

What do the screens show for `NC(=O)c1nsc(C(=O)N(c2ccc3c(c2)OCCO3)C(C(=O)NCC2CCCO2)c2ccc(F)cc2)c1N` (stereo not given)?
PLK1 PBD block: -16.7%; DT40 TDP1 CPT: 14.6µM*; DT40 TDP1 no CPT: 18.4µM*; VDR inh: -15.5%; GCN5L2 inh: -1.2%; TDP1 block: 8.2%

What do the screens show for `COC(=O)N/N=C/c1cc(N=Nc2ccccc2)ccc1O`?
PLK1 PBD block: 4.1%; DT40 TDP1 CPT: inconclusive; DT40 TDP1 no CPT: inconclusive; VDR inh: 1.5%; GCN5L2 inh: -15.3%; TDP1 block: 6.0%

What do the screens show for `O=c1c(-c2cccc(Cl)c2)nc2cncnc2n1Cc1ccc(F)cc1`?
DT40 TDP1 CPT: 1.3%; DT40 TDP1 no CPT: -21.3%; VDR inh: -7.1%; GCN5L2 inh: -12.5%

Results for COc1ccc(C2=NN(CC(=O)NCCc3ccccc3)C(=O)CC2)cc1 ?
DT40 TDP1 CPT: -1.2%; DT40 TDP1 no CPT: -15.3%; VDR inh: 0.6%; GCN5L2 inh: -1.6%; TDP1 block: 0.0%

What do the screens show for `CCc1ccc(NC(=O)CSc2nnnn2C)cc1`?
PLK1 PBD block: 0.5%; DT40 TDP1 CPT: 7.6%; DT40 TDP1 no CPT: -11.0%; VDR inh: 21.0%; GCN5L2 inh: -2.9%; TDP1 block: 1.3%

How did CCN(C(=O)Cn1nc(C)c([N+](=O)[O-])c1C)C1CCS(=O)(=O)C1 (stereo not given) do in these assays?
PLK1 PBD block: -15.1%; DT40 TDP1 CPT: -0.6%; DT40 TDP1 no CPT: -13.6%; VDR inh: 13.8%; GCN5L2 inh: -0.8%

Source: PubChem BioAssay
